Test results as given in PubChem BioAssay (NCATS).
Several values for one entry are separate records, joined by “and”; a condition that tells them apart may be missing. Identical values can stand only once. Records with an inconclusive call do not appear. Activity calls are given as the source filed them. Unless noted, calls come from the whole dose curve; as a rule, active = well fitted curve in the direction sought with a large enough effect; inconclusive = small, poorly fitted or top-dose-only effect, or another doubt; inactive = no such curve, though single readings can be large; an effect the other way counts as inactive or inconclusive.

Columns and labels:
[1] = target: Androgen receptor (Homo sapiens) (UniProt P10275); experiment: qHTS assay for small molecule agonists of androgen receptor signaling (AID 588515; active = well fitted curve in the direction sought with a large enough effect in the signal ratio, with a control signal flat; the % refers to the signal ratio; note: % is set by controls: 0 for no effect and ±100 for the full control effect); settings: AR-UAS-bla HEK293, beta-lactamase ratio, agonist 16 h; stronger effect = higher value
Method in brief: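 EC50 and efficacy came from Hill fits of titrations (up to 92 uM) normalized to 30 nM R1881 as 100% and DMSO as 0%. Compound exposure was 16 h at 37 C on AR-UAS-bla HEK293 cells, with a 405/460/530 nm CCF4 fluorescence read.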

[2] = target: ATP-dependent 6-phosphofructokinase (Trypanosoma brucei brucei) (UniProt O15648); experiment: qHTS Assay to Find Inhibitors of T. brucei phosphofructokinase: hit validation (AID 492961); note: % is set by controls: 0 for no effect and ±100 for the full control effect; settings: T. brucei PFK, ADP-Glo luminescence; series mostly up to 51.4 µM
Method in brief: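 Luminescence from ADP-Glo reports ADP generated as T. brucei PFK (1.25 nM) phosphorylates 0.5 mM fructose-6-phosphate using 0.1 mM ATP. Reactions ran 45 min at room temperature, pH 8.0.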

7G8 = experiment: qHTS profiling for inhibitors of Plasmodium falciparum proliferation (AID 504749); note: nearly all actives have a fitted effect of over 60% in size; note: potency is the fitted concentration of half-maximal effect; settings: P. falciparum in erythrocytes, SYBR Green DNA, 72 h; series mostly up to 28.7 µM
Method in brief: (§1)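 P. falciparum-infected erythrocytes (0.3% parasitemia, 2.5% hematocrit) incubated with compound 72 h at 37 C, 5% CO2. Parasite DNA detected by SYBR Green after lysis, overnight at room temperature; normalised to 0.29 uM artemisinin and DMSO.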

CP194 = experiment: as above; settings: P. falciparum in erythrocytes, SYBR Green DNA, 72 h; series mostly up to 28.7 µM
Method in brief: as §1

CP201 = experiment: as above; settings: P. falciparum in erythrocytes, SYBR Green DNA, 72 h; series mostly up to 28.7 µM
Method in brief: as §1

CP211 = experiment: as above; settings: P. falciparum in erythrocytes, SYBR Green DNA, 72 h; series mostly up to 28.7 µM
Method in brief: as §1

CP215 = experiment: as above; settings: P. falciparum in erythrocytes, SYBR Green DNA, 72 h; series mostly up to 28.7 µM
Method in brief: as §1

DIV14 = experiment: as above; settings: P. falciparum in erythrocytes, SYBR Green DNA, 72 h; series mostly up to 28.7 µM
Method in brief: as §1

PC26 = experiment: as above; settings: P. falciparum in erythrocytes, SYBR Green DNA, 72 h; series mostly up to 28.7 µM
Method in brief: as §1

[3] = S16 Schwann cell PMP22 intronic element beta-lactamase assay (AID 624044; calls by dose curve; note: nearly all actives have a fitted effect of over 15% in size; note: potency is the fitted concentration of half-maximal effect); settings: S16 rat Schwann cells, PMP22 element beta-lactamase FRET, 24 h; series mostly up to 38.3 µM
Method in brief: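 Rat S16 Schwann cells with beta-Lac driven by a PMP22 intronic element, compound-treated 24 h at 37 °C. LiveBLAzer FRET B/G read: 460 nm normalized to potassium clavulanate vs DMSO; 535 nm FRET as viability; concentration-effect curves classified.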

CP203 = experiment: qHTS profiling for inhibitors of Plasmodium falciparum proliferation (AID 504749); note: nearly all actives have a fitted effect of over 60% in size; note: potency is the fitted concentration of half-maximal effect; settings: P. falciparum in erythrocytes, SYBR Green DNA, 72 h; series mostly up to 28.7 µM
Method in brief: as §1

P93_24 = experiment: as above; settings: P. falciparum in erythrocytes, SYBR Green DNA, 72 h; series mostly up to 28.7 µM
Method in brief: as §1

[4] = AP1 Signaling Pathway (AID 357; active = well fitted curve in either direction with a large enough effect, not every such curve was filed as active;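 note: ME-180 reporter cells stimulated with EGF at its EC50 level; % is set by controls: 0 for no effect and ±100 for the full control effect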); settings: ME-180 AP-1-bla reporter, EGF-induced, beta-lactamase ratio, 5 h; at 7.69 µM (top of the series) unless noted
Method in brief: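 First, ME-180 AP-1-bla cells were cultured overnight at 37 °C in low-serum Opti-MEM. Next, titrated compounds with EC50 EGF were incubated 5 hours. Finally, CCF4 was added for 2.5 hours and the 460/530 nm ratio recorded.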

[5] = Stat Signaling Pathway (AID 446; active = well fitted curve in either direction with a large enough effect, not every such curve was filed as active;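 note: ME-180 cervical cancer cells given 40 pM IL-6 alongside compound; SIE-controlled beta-lactamase reporter measured as 460/530 nm FRET emission ratio; % is set by controls: 0 for no effect and ±100 for the full control effect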); settings: ME-180 (cervical carcinoma) SIE beta-lactamase reporter, IL-6 stimulated, 5 h; series mostly up to 7.69 µM
Method in brief: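 IL-6/STAT signaling read in ME-180 cells via an SIE beta-lactamase reporter. Stimulus was 40 pM IL-6 (its AC50) for 5 hrs, so both activation and inhibition register.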

[6] = target: Cytochrome P450 3A4 (Homo sapiens) (UniProt P08684); experiment: qHTS Assay for Activators of Cytochrome P450 3A4 (AID 885); settings: recombinant CYP3A4, Luciferin-PPXE luminescence, 60 min; series mostly up to 57.1 µM; note: nearly all actives have a fitted effect of over 65% in size
Method in brief: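 Quantitative HTS format: compounds preincubated with 20nM human CYP3A4 and Luciferin-PPXE substrate at KM, reaction started by NADPH regeneration, stopped after 60 min, luciferase luminescence read 20 min later.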

[7] = NFAT Signaling Pathway (AID 444; active = well fitted curve in either direction with a large enough effect, not every such curve was filed as active); settings: Jurkat NFAT-bla M1, carbachol, beta-lactamase ratio, 5 h; at 7.69 µM (top of the series) unless noted
Method in brief: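 Jurkat cells with NFAT-driven β-lactamase reporter and co-expressed M1 receptor, stimulated with carbachol (final 1 uM, ~EC50), compound titration, 5 h at 37 °C. CCF4 loaded 1 h at RT; 460/530 nm ratio gave %activity and AC50.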

[8] = target: Glucocorticoid receptor (Homo sapiens) (UniProt P04150); experiment: GR-GFP Redistribution (AID 450;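 active = compounds whose dose series gives a full or clear partial fitted curve of increased nuclear translocation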; note: potency is the fitted concentration of half-maximal effect); settings: U2OS GR-GFP nuclear translocation, laser cytometry, 2 h
[9] = target: Cytochrome P450 1A2 (Homo sapiens) (UniProt P05177); experiment: p450-cyp1a2 (AID 410; calls by dose curve; note: potency is the fitted concentration of half-maximal effect); settings: recombinant CYP1A2, luciferin-ME demethylation, luminescence; series mostly up to 57 µM
Method in brief: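 20nM CYP1A2 with 100uM Luciferin-ME (at Km) in 100mM KPO4; compound preincubated 10 min, NADPH regeneration added, 60 min at room temperature. Luciferin quantified by luminescence after detection reagent; normalized to 57 uM furafylline.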

[10] = target: Glucocorticoid receptor (Homo sapiens) (UniProt P04150); experiment: GR-EFC Redistribution (AID 451; calls by dose curve; note: potency is the fitted concentration of half-maximal effect); settings: CHO-K1 GR-EFC translocation, beta-gal luminescence, 2 h
Method in brief: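 CHO-K1 cells expressing nuclear EA and GR-ED fragments of b-gal; compounds titrated up to 46 uM final, 2 h at 37 C. GR nuclear translocation read as complemented b-gal luminescence after 1 h RT detection.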

[11] = target: 3',5'-cyclic-AMP phosphodiesterase 4B (Homo sapiens) (UniProt Q07343); experiment: qHTS Assay for Inhibitors of PDE-IV (AID 607; active = well fitted activation curve with a large enough effect in the main read-out, with a control signal flat, not every such curve was filed as active; note: % of control where 0% means no effect); settings: HEK293 ACTOne CNG channel cells, membrane potential fluorescence; series mostly up to 22.9 µM
Method in brief: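 Live HEK293 cells with a modified cyclic nucleotide-gated (CNG) channel report intracellular cAMP via membrane-potential dye fluorescence (ex 535/em 590 nm). Endogenous PDE-IV was targeted. Compounds were tested at up to 22.9 uM final; RO 20-1724 100 uM served as control.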

Sequence of ATP-dependent 6-phosphofructokinase (Trypanosoma brucei brucei) (O15648 whole entry, looked up): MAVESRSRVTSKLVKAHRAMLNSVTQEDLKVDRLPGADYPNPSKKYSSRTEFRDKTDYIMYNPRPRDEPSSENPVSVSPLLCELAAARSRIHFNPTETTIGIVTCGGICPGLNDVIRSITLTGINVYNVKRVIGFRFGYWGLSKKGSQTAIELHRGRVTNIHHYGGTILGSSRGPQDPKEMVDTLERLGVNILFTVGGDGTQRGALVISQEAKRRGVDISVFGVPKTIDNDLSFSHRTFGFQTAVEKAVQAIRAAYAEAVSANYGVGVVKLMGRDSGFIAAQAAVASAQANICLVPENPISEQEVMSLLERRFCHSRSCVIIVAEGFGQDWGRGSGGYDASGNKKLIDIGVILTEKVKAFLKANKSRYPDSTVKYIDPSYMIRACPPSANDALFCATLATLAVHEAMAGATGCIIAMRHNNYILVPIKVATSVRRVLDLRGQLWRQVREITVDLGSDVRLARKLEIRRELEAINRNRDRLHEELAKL
Sequence of Androgen receptor (Homo sapiens) (P10275 whole entry, looked up): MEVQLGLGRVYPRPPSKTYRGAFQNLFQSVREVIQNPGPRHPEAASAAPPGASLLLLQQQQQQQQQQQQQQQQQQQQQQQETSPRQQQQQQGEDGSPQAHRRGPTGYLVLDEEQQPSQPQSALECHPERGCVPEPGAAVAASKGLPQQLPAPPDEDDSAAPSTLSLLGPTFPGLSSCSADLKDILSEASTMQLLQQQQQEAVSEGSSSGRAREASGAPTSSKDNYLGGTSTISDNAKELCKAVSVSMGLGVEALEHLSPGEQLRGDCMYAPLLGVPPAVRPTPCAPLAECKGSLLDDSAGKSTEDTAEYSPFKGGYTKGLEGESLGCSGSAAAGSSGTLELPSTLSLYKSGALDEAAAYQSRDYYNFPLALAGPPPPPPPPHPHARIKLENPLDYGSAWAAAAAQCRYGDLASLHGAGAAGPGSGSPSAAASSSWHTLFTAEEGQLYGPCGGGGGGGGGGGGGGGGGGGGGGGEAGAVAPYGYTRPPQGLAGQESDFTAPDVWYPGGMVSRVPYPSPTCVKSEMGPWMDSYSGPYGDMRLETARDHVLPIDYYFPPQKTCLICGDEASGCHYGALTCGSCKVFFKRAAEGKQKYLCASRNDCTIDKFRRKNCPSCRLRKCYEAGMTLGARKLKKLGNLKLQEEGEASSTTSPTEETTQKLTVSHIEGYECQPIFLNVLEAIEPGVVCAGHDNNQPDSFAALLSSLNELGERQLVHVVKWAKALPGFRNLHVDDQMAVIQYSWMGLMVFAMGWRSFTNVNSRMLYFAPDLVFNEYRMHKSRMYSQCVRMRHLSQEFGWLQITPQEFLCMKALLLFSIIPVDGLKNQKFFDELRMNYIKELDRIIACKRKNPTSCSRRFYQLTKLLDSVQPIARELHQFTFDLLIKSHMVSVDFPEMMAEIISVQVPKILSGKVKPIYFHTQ
Sequence of Glucocorticoid receptor (Homo sapiens) (P04150 whole entry, looked up, the tested form may be a part): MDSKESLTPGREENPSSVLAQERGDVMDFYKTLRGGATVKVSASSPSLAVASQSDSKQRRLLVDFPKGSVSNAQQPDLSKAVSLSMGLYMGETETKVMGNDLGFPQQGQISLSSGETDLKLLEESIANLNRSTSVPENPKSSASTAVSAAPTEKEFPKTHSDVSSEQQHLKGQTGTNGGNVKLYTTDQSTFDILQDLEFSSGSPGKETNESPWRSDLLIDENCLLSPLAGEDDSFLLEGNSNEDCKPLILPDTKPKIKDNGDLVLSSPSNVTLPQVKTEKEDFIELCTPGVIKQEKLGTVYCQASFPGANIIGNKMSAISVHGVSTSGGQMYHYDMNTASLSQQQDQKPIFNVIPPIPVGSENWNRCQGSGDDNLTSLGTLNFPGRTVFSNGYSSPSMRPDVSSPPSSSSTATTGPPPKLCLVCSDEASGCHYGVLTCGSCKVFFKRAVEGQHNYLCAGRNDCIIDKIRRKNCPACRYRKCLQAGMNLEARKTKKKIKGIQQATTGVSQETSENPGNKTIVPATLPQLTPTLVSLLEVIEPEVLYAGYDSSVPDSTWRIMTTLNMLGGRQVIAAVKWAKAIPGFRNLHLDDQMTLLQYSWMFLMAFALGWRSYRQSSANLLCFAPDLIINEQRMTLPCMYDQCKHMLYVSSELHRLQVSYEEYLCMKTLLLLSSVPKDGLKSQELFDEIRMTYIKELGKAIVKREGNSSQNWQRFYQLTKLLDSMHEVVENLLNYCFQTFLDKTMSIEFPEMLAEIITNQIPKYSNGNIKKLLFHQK
Sequence of Cytochrome P450 3A4 (Homo sapiens) (P08684 whole entry, looked up): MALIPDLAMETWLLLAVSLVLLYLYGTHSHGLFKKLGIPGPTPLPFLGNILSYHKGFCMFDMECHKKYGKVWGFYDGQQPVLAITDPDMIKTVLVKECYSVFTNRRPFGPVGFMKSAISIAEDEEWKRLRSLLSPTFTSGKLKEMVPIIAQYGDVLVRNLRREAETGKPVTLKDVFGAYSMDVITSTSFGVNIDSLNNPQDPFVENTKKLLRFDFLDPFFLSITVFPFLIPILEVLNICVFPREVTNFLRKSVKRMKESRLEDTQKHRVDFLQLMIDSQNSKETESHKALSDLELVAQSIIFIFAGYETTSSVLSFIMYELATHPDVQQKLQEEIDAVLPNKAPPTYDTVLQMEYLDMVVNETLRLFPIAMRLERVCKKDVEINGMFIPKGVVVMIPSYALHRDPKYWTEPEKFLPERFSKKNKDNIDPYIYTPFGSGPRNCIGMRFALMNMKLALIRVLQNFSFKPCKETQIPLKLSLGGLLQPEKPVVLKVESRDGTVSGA
Sequence of Cytochrome P450 1A2 (Homo sapiens) (P05177 whole entry, looked up): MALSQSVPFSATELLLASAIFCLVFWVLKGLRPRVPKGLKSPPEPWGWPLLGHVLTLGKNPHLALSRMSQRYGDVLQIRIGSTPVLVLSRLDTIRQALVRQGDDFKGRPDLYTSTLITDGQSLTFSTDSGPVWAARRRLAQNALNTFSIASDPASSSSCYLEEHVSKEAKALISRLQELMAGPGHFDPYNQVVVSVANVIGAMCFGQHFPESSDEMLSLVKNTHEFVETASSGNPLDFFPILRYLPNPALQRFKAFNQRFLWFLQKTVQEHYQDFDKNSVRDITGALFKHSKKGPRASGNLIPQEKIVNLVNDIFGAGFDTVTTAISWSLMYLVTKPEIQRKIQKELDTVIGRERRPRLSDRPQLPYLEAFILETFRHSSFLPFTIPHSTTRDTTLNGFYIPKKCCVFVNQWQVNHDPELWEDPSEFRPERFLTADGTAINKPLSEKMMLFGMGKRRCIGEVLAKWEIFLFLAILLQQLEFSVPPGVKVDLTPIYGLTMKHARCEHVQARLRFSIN
Sequence of 3',5'-cyclic-AMP phosphodiesterase 4B (Homo sapiens) (Q07343 whole entry, looked up): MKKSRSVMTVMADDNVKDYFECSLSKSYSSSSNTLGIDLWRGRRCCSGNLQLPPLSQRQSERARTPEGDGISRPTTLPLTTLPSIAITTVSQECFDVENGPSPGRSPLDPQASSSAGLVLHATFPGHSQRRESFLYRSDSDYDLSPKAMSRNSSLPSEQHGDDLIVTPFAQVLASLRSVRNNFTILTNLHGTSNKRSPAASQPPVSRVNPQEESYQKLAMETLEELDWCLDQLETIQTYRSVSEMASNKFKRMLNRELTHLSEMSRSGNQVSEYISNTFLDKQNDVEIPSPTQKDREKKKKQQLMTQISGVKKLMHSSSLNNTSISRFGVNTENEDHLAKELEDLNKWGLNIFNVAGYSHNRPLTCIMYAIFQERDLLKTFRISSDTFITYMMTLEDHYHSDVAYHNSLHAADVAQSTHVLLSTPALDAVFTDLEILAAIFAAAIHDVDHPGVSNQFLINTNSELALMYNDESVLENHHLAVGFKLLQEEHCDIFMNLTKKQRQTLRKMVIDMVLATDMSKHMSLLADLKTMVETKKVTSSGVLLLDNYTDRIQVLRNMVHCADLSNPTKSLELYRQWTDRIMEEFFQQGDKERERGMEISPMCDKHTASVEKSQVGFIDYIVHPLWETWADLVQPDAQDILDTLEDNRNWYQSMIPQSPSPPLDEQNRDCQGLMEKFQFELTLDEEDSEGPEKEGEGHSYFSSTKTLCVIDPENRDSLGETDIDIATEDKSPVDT

O=C(O)c1ccccc1C(c1ccc(O)cc1)c1ccc(O)cc1
inactive: activation [1] 7.12% and 7.97%

CCC(=O)O[C@@H](OP(=O)(CCCCc1ccccc1)CC(=O)N1C[C@H](C2CCCCC2)C[C@H]1C(=O)O)C(C)C (some centres undefined)
active: Potency (7G8) 12.6 µM
inactive: outcome [2] | Potency (CP194) | Potency (CP201) | Potency (CP211) | Potency (CP215) | Potency (DIV14) | Potency (PC26)

CC1CCC(C(C)C)C(OC(=O)c2ccccc2O)C1 (centres undefined)
inactive: outcome [2] | Potency [3] | Potency (7G8) | Potency (CP194) | Potency (CP201) | Potency (CP203) | Potency (CP211) | Potency (CP215) | Potency (DIV14) | Potency (P93_24) | Potency (PC26)

Cc1cc(CC(C)CC(C)(C)C)n(O)c(=O)c1 (centres undefined)
active: Potency [3] 2.51 µM | Potency (7G8) 2.82 µM | Potency (CP194) 4.26 µM | Potency (CP201) 4.78 µM | Potency (CP203) 3.38 µM | Potency (CP211) 3.38 µM | Potency (CP215) 2.13 µM | Potency (DIV14) 1.51 µM | Potency (P93_24) 2.24 µM | Potency (PC26) 3.79 µM
inactive: outcome [2]

CC(C)CN(C[C@@H](OP(=O)(O)O)[C@H](Cc1ccccc1)NC(=O)O[C@@H]1CCOC1)S(=O)(=O)c1ccc(N)cc1
inactive: outcome [2] | Potency [3] | Potency (7G8) | Potency (CP194) | Potency (CP201) | Potency (CP203) | Potency (CP211) | Potency (CP215) | Potency (DIV14) | Potency (P93_24) | Potency (PC26)

CO/N=C(/C(=O)N[C@@H]1C(=O)N2C(C(=O)O)=CCS[C@H]12)c1csc(N)n1
inactive: Potency [3] | Potency (7G8) | Potency (CP194) | Potency (CP201) | Potency (CP203) | Potency (CP211) | Potency (CP215) | Potency (P93_24) | Potency (PC26)

CCC(C)n1ncn(-c2ccc(N3CCN(c4ccc(OCC5COC(Cn6cncn6)(c6ccc(Cl)cc6Cl)O5)cc4)CC3)cc2)c1=O (centres undefined)
active: Potency (7G8) 3.55 µM
inactive: activity change, negative = inhibition [4] -2.36% [at 17.2 µM] | outcome [5] | Potency (CP194) | Potency (CP201) | Potency (CP203) | Potency (CP211) | Potency (DIV14) | Potency (P93_24)

COc1ccc2nc(N)sc2c1
inactive: outcome [6] | activation [1] 3.27% and 6.72%

Nc1nc(-c2ccc(Cl)c(Cl)c2)c(-c2ccncc2)s1
inactive: outcome [6]

O=C1c2ccccc2C(=O)C1c1ccc2ccccc2n1
inactive: activity change, negative = inhibition [4] 13% [at 17.2 µM] | activity change, negative = inhibition [7] 21.8% [at 17.2 µM] | outcome [5] | Potency [8] > 20.6 µM

COc1c2ccoc2cc2oc(=O)ccc12
active: Potency [9] 0.0158 µM
inactive: Potency [8] > 46 µM | Potency [10] > 46 µM | Potency [11]

COc1cc(/C=C/C(=O)N2CCC=CC2=O)cc(OC)c1OC
inactive: outcome [6]

CCCN(CCC)C(=O)SCC
inactive: activation [1] 12.4% and -3.98%

CN1CC[C@H](CN2c3ccccc3Sc3ccccc32)C1
inactive: outcome [5] | Potency [11] | outcome [2] | Potency [3]
active: Potency [9] 5.01 µM | activity change, negative = inhibition [7] -75.3% | Potency (7G8) 1.41 µM | Potency (CP203) 9.53 µM | Potency (DIV14) 4.26 µM | Potency (P93_24) 7.08 µM | Potency (PC26) 13.5 µM
